tim23-1 inh = tim23-1 yeast growth inhibition; hit rate 1.3% among 330,000; inhibition, % at 20 µM; S. cerevisiae tim23-1 growth, BacTiter-Glo luminescence, 24 h; AID 463212;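 active means growth inhibition of the mutant yeast at or above 50%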;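 further: temperature-sensitive mutant grown at 25 °C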
NALP1 yeast inh = blocks the NALP1 inflammasome reconstituted in yeast; AID 2071; hit rate 0.61% among 280,000; inhibition, % at 10 µM; S. cerevisiae NALP1/ASC/caspase-1 growth, X-gal OD620, 72 h; in the data active means inhibition mostly above about 24%, no sharp cut-off; inactive means mostly below about 32%
TIM10 inh = inhibits growth of TIM10 yeast strain; AID 463195; S. cerevisiae TIM10 strain growth, BacTiter-Glo luminescence, 24 h; inhibition, % at 10 µM; hit rate 1.4% among 330,000;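 active means inhibition of 40% or more at the single tested concentration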;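 further: wild-type TIM10 isogenic control strain grown at permissive 25 °C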
SKKanGAS inh = inhibitors of SKKanGAS S. pyogenes growth in kanamycin (SK-promoter or general growth effect) | BacTiter-Glo, 6 h | inhibition, % at 7.5 µM | hit rate 1.3% among 300,000;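 active means mean replicate score, as percent of positive control median, at least 50; inconclusive means mean below 50 but one replicate at or above 50; inactive means mean and every replicate below 50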;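 further: strain carries kanamycin resistance gene driven by streptokinase promoter and grows in 40 µg/ml kanamycin; loss of luminescence reflects streptokinase promoter inhibition or plain growth inhibition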
tim10-1 inh = tim10-1 yeast growth inhibition. S. cerevisiae tim10-1 ts strain growth, BacTiter-Glo, 24 h. inhibition, % at 20 µM. hit rate 2.2% among 330,000. AID 463190;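 active means inhibition of at least 40%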;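 further: mutant grown at 25 °C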
NLRP3 yeast inh = NALP3 inhibition in yeast; Yeast reconstituted NLRP3/ASC/caspase-1, beta-gal luminescence, 24 h; inhibition, % at 10 µM; hit rate 0.39% among 330,000;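 active means inhibition of 50% or more; inactive means inhibition below 50%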
tim23-1 confirm = tim23-1 yeast growth inhibition, confirmed. shares compounds with tim23-1 inh. S. cerevisiae tim23-1 growth, BacTiter-Glo luminescence, 24 h. inhibition, % at 20 µM. hit rate 83% among 4,400. AID 463218;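 active means inhibition above about 39% in either of two replicate wells at 20 µM, limit read from the data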;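 further: temperature-sensitive tim23-1 mutant grown at 25 °C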
Of the large screens only hits and unclear results are named; the others gave an inactive call (follow-up assays come after a bar, where shown). Compounds with a hit are over-represented: about 4.9% of the library has one in this group of screens.

O=S(=O)(Nc1cccc(-c2nc3cccnc3s2)c1)c1ccc2c(c1)OCCO2	tim23-1 inh 58 | tim23-1 confirm 52
COc1ccccc1NC(=O)c1cnc(SC)nc1	none
CCN(CC)c1ccc(/C=N/N(c2ccccc2)c2ccccc2)c(O)c1	none
O=C(NCc1ccc2c(c1)OCO2)c1ccc(Br)cc1	none
C=Cc1cccc(NC(=O)c2ccc(NC(=O)c3ccco3)cc2)c1	tim23-1 inh 51.2 | tim23-1 confirm 37.5
Cc1ccc(S(=O)(=O)n2ccc(OC(=O)c3cccs3)n2)cc1	tim23-1 inh 58.0 | tim23-1 confirm 56.8
CCn1c(C)nc2cc(C(=O)NNC(=O)CN(C)S(=O)(=O)c3ccc(NC(C)=O)cc3)ccc21	none (no result: NALP1 yeast inh, SKKanGAS inh)
C/C(=N\NC(=O)C1CC1)c1ccc(OC(F)F)cc1	none
NNC(=O)c1cc2cc(Oc3ccccc3)ccc2[nH]1	tim23-1 inh 59 | tim23-1 confirm inactive
c1csc(CNc2ncnc3ccc(-c4ccc5c(c4)OCCO5)cc23)c1	tim23-1 inh 56.7 (no result: NALP1 yeast inh, SKKanGAS inh) | tim23-1 confirm 44.5
CCOc1ccc(N=C2SC(C(=O)Nc3ccccc3C#N)C(N)=C2C(=O)Nc2ccc(Cl)cc2)cc1 (configuration not stated)	none
CN(C(=O)COC(=O)C12CC3CC(CC(Cl)(C3)C1)C2)c1ccccc1	tim23-1 inh 56 (no result: NALP1 yeast inh, SKKanGAS inh) | tim23-1 confirm 44
Cc1cccc(Oc2nc(-c3ccccn3)nc3ccccc23)c1	tim23-1 inh 51, SKKanGAS inh 98 | tim23-1 confirm 46
CC1(C)Cc2ccccc2-c2nc(NN)[nH]c(=O)c21	tim23-1 inh 50.7 | tim23-1 confirm inactive
CCOC(=O)C(Cc1ccccc1)NC(=O)CCc1c(C)nc2ncnn2c1C (configuration not stated)	none
CC(=O)Oc1c(S(=O)(=O)c2ccc(C)cc2)c(C)nn1C(C)(C)C	tim23-1 inh 51.8 | tim23-1 confirm inactive
CN1CCc2nc3sc(C(=O)C45CC6CC(CC(C6)C4)C5)c(N)c3cc2C1	tim23-1 inh 90.1 (no result: SKKanGAS inh) | tim23-1 confirm 84.8
N#C/C(=C\c1ccc(Sc2ccc(Cl)cc2)o1)c1nc2ccccc2[nH]1	none (no result: tim23-1 inh, TIM10 inh, SKKanGAS inh, tim10-1 inh, NLRP3 yeast inh)
O=C(CSCc1ccc(F)cc1)Nc1nc2c(s1)CCCC2	tim23-1 inh 56.3 | tim23-1 confirm 41.4
O=Cc1cc2ccccc2nc1SCc1ccc(Cl)c(Cl)c1	tim23-1 inh 60.0 | tim23-1 confirm 44.0
COc1ccc(-c2c(C)nn3c(N4CCCCCC4)cc(C)nc23)cc1OC	tim23-1 inh 53.9 | tim23-1 confirm 56.8
COc1cccc(-c2ccc3ncnc(NCc4cccs4)c3c2)c1	tim23-1 inh 52.1 (no result: NALP1 yeast inh, SKKanGAS inh) | tim23-1 confirm 43.0
Cc1ccc(C(=O)C(C)OC(=O)c2cc3cc([N+](=O)[O-])ccc3oc2=O)cc1 (configuration not stated)	tim23-1 inh 72.1 | tim23-1 confirm 55.0
Cc1nc(Nc2ccccc2)sc1C(=O)Nc1ccccc1	tim23-1 inh 55.1 | tim23-1 confirm 53.2
C=CCc1c(C)nc(SC)nc1Nc1ccc(C(C)=O)cc1	tim23-1 inh 50 | tim23-1 confirm 45
CCCCC(c1nnnn1CS(=O)(=O)c1ccc(C)cc1)N1CCN(C)CC1 (configuration not stated)	none
COc1ccc(N2CCOCC2)c(NC(=O)c2ccc(Br)o2)c1	tim23-1 inh 52 | tim23-1 confirm 39
COc1ccc(NC(=O)CN2C(=O)NC(C)(C3CC3)C2=O)cc1S(=O)(=O)N1CCOCC1 (configuration not stated)	none (no result: NALP1 yeast inh, SKKanGAS inh)
O=C1c2cccc3c(Cl)ccc(c23)C(=O)N1O	tim23-1 inh 60.7 | tim23-1 confirm 68.8
CC(NC(=O)/C=C/c1cnc2ccccc2n1)C12CC3CC(CC(C3)C1)C2 (configuration not stated)	tim23-1 inh 59.6 (no result: NALP1 yeast inh) | tim23-1 confirm 50.0
Cc1cccc(N=Nc2c(C)[nH]n(C(N)=S)c2=O)c1C	none
COC(=O)c1ccccc1Nc1ccnc(Cl)n1	none (no result: NALP1 yeast inh)
Cc1cccc(C)c1OCC(=O)Nc1cccc(NC(=O)c2ccco2)c1	tim23-1 inh 56.2 | tim23-1 confirm 48.7
Cn1nnnc1Sc1ncnc2scc(-c3ccc(Br)cc3)c12	tim23-1 inh 67.6 (no result: NALP1 yeast inh, SKKanGAS inh) | tim23-1 confirm 59.4
O=C(CNc1cccc2ccccc12)N/N=C/c1ccccn1	none
Cc1ccc(NCC(=O)N/N=C\c2ccc([N+](=O)[O-])o2)cc1	tim23-1 inh 55 | tim23-1 confirm 41
ClC(Cl)(Cl)c1nc2ccccc2n2nncc12	tim23-1 inh 54.3, NALP1 yeast inh 37.0 | tim23-1 confirm inactive
O=C(Cn1cnc2c(OCc3ccccc3)ncnc21)NCc1ccccn1	none (no result: NALP1 yeast inh, SKKanGAS inh)
COc1ccccc1OCCn1nnc2ccccc21	none
CCc1nc2ccc(C(=O)NCCc3ccc(OC)c(OC)c3)cc2nc1CC	none
CN(C(=O)Cn1nc(C(=O)O)c2ccccc2c1=O)C1(C#N)CCCCC1	none (no result: NALP1 yeast inh, SKKanGAS inh)
CCCC(=O)NC(c1ccc(OC)c(OC)c1)c1cc(Cl)c2cccnc2c1O (configuration not stated)	none
CC(C)c1ccc(NC(=S)NCCc2c[nH]c3ccccc23)cc1	tim23-1 inh 51.7 | tim23-1 confirm inactive
Cc1nc(NCCc2ccc(S(N)(=O)=O)cc2)c2c3c(sc2n1)CCC3	none
CCOC(=O)c1cc(-c2ccc(OC)cc2)n[nH]1	none
Cc1ccc(CN(CC(=O)NCCc2ccccc2)C(=O)c2csnn2)cc1	none
COc1ccc(N2CC(C(=O)Nc3nc4ccc(F)cc4s3)CC2=O)c(OC)c1 (configuration not stated)	none
COc1cccc2sc3cc(NCc4ccc(C)o4)ccc3c(=O)c12	tim23-1 inh 67.7 (no result: NALP1 yeast inh, SKKanGAS inh) | tim23-1 confirm 65.7
O=C(N/N=C/c1ccccn1)c1ccc(Cl)c(Cl)c1	tim23-1 inh 62, SKKanGAS inh 53 | tim23-1 confirm 49
O=C(N/N=C\c1ccc(-c2ccccc2[N+](=O)[O-])o1)C1COc2cc3ccccc3cc2O1 (configuration not stated)	tim23-1 inh 57.9 | tim23-1 confirm 53.0
Oc1c(Cl)cc(Cl)cc1/C=N/c1nccs1	tim23-1 inh 69 | tim23-1 confirm 54
CCOc1ccccc1NC(=O)C(NCCN(C)C)c1ccccc1 (configuration not stated)	none
COc1ccc(C2/C=C\CC(NS(=O)(=O)c3ccc(C)cc3)CC(=O)N2Cc2ccccc2F)cc1 (configuration not stated)	none (no result: NALP1 yeast inh, SKKanGAS inh, NLRP3 yeast inh)
N#Cc1nc(-c2cccs2)oc1NCc1ccccc1Cl	tim23-1 inh 55.6 | tim23-1 confirm 53.5
N#C/C(=C\c1cccnc1)C(=O)Nc1ccccc1[N+](=O)[O-]	none
Cc1ccc(NC(=O)/C(C#N)=C(\N)C(Cl)(Cl)Cl)nc1	tim23-1 inh 70.6 | tim23-1 confirm 71.4

High-throughput results as filed in PubChem.
